33 molecules from PubChem BioAssay (NCATS) can be followed below.

Records with an inconclusive call do not appear. Entries that show only a call come without a potency. Calls of active or inactive are those of the source. The call rests on the fitted dose curve; in most records, active means well fitted inhibition curve with a large enough effect; inconclusive means small, poorly fitted or top-dose-only effect; inactive means no such curve, though single readings can be large or run the other way.
Potency means the concentration at half of the fitted maximal effect.

The experiment has as its system Zika virus NS2B-NS3 protease (unlinked). Nature of the experiment: Optimization of GU AMC qHTS for Zika virus inhibitors: Unlinked NS2B-NS3 protease assay (AID 1347151). Further: nearly all actives have a fitted effect of over 80% in size. The following applies: recombinant ZIKV NS2B-NS3 protease, fluorogenic AMC substrate; series mostly up to 52.5 µM. The method, boiled down:
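Noncovalent complex of NS2B hydrophilic domain and NS3 protease domain, 25 nM final, in 10 mM Tris-HCl pH 8.0, 0.01% Tween 20. AMC fluorescence change over 15 min at room temperature was fitted to a 4-parameter Hill equation.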
For orientation: Quantitative high-throughput screening tests each substance at several concentrations.
On to `CC(C)(C)c1o[nH]c(=O)c1CC(N)C(=O)O` (stereo not drawn), for which the Potency result was “inactive”. For the molecule `CCCN1CC[C@@H]2c3cc(O)ccc3CC[C@@H]21`, the Potency result is “inactive”. Consider `CC(=O)NBr`, for which the Potency entry was “inactive”.

Regarding `CC(=O)c1c(O)c(C)c(O)c(Cc2c(O)c3c(c(C(=O)/C=C/c4ccccc4)c2O)OC(C)(C)C=C3)c1O`, the Potency was 11.9 µM (active). Turning to `O=C1C=CC(=O)C=C1`, the Potency result is “inactive”.

For the molecule `CCn1cnc2c(Nc3cccc(Cl)c3)nc(N[C@@H]3CCCC[C@@H]3N)nc21`, the Potency entry was “inactive”. Take `CCCN1CCc2cccc3c2[C@H]1Cc1ccc(O)c(O)c1-3`: the Potency was 29.9 µM (active). As for `CC1(C(=O)O)C2CCC(O2)C1(C)C(=O)O` (stereo not drawn), the entry is “inactive”; as for `C[N+](C)(C)CC#CCN1CCCC1=O`, “inactive”. `CC(C)NP(=O)(NC(C)C)OP(=O)(NC(C)C)NC(C)C`: the Potency entry was “inactive”. For `N[C@@]1(C(=O)O)CC[C@@H](C(=O)O)C1`, the Potency entry is “inactive”. As for `COc1ccc2c(c1)C13CCCCC1C(C2)N(C)CC3` (stereo not drawn), the entry is “inactive”; as for `O=[N+]([O-])/C=C/c1ccc2c(c1)OCO2`, “inactive”. As to `CP(=O)(O)C1=CCNCC1`, the Potency entry was “inactive”. Regarding `NNC(=O)c1ccc(O)cc1`, the Potency entry is “inactive”. The same measure for `CC12NC(Cc3ccccc31)c1ccccc12` (stereo not drawn): “inactive”; for `C[C@H](N)Cc1cccc(C(F)(F)F)c1`: “inactive”. Turning to `NCC(O)c1cc(O)c(O)cc1F` (stereo not drawn), the Potency entry was “inactive”.

As to `Cc1cc([C@@H]2CCCN2C)on1`, the Potency result is “inactive”.

For `c1ccc2c(N3CCNCC3)cccc2c1`, the Potency is 26.7 µM (active). `CN(C(=O)Cc1ccc(Cl)c(Cl)c1)C(CN1CCCC1)c1cccc(OCC(=O)O)c1` (stereo not drawn): the Potency result was “inactive”.

In the case of `CCCN(CCC)C1Cc2cc(OC)c(OC)cc2C1`, the Potency result was “inactive”. `CCCN1CCc2cc(O)cc3c2[C@H]1Cc1ccc(O)c(O)c1-3`: the Potency is 26.7 µM (active).

For `CCCN1CCC[C@@H](c2cccc(O)c2)C1`, the Potency entry is “inactive”.

Turning to `COc1ccc(OC)c(C(O)C(C)N)c1` (stereo not drawn), the Potency result is “inactive”. The same measure for `CC(N)c1cccc(Cl)c1Cl` (stereo not drawn): “inactive”; for `C[C@@H]1O[C@@H](O[C@H]2C[C@@H](O)[C@]3(CO)[C@@H]4C(CC[C@]3(O)C2)[C@@]2(O)CC[C@H]([C@@H]3COC(=O)C3)[C@@]2(C)C[C@H]4O)[C@H](O)[C@H](O)[C@H]1O` (stereo partly drawn): “inactive”; for `c1ccc2cc(CC3=NCCN3)ccc2c1`: “inactive”. Regarding `NC(CCCCCP(=O)(O)O)C(=O)O` (stereo not drawn), the Potency entry is “inactive”.

With `O=S1(=O)N(CCN2CC=C(c3c[nH]c4cc(F)ccc34)CC2)c2cccc3c2N1CCC3`, the Potency result is “inactive”.

For the molecule `[Cl-].[Cl][Pt].[NH2-].[NH2-].c1ccncc1`, the Potency result was “inactive”. As for `CCCC[N+]1(C)C2CC(OC(=O)[C@H](CO)c3ccccc3)CC1C1OC12` (stereo partly drawn), the entry is “inactive”; as for `C[N+]1(C)CCN(c2ccccc2)CC1`, “inactive”.
